Measurements from PubChem BioAssay (NCI).
The panel holds about 83,000 compounds, 20% with a hit somewhere; the sample as a whole holds those more often.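 Interpretation: 100, growth as untreated; towards 0, rising growth inhibition; 0, no net growth; 0 to -100, cell death. Compounds scoring below 10 were considered active.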 Unmarked numbers belong to inactive results. Activity calls are given as the source filed them.

These compounds were tested on SNB-19 CNS (assay: NCI-60 one-dose screen, 48 h (100 = growth as untreated, 0 = no growth, -100 = all killed)). Conditions: 10 µM unless noted.
Experimental: Growth inhibition of the SNB-19 human tumor cell line is measured as a screen for anti-cancer activity. Cells are grown in 96 well plates and exposed to the test compound for 48 hours. Compounds are tested at a single concentration, which is 10^-5 M for most compounds. The reported endpoint is percent growth (GI% or GIPRCNT), where numbers from 0 - 100% represent growth inhibition, and numbers from -100% - 0 represent cell death. For example, a value of 40 represents 60% growth inhibition. A value of 0 means no net growth occurred over the course of the experiment. A value of -40 indicates 40% of cells at the beginning of the experiment died by the end of the experiment. A value of -100 means all cells are dead at the end of the experiment.
NCI-60 Human Tumor Cell Lines Screen was performed using the standard one-dose NCI protocol, which is described in more detail at https://dtp.cancer.gov/discovery_development/nci-60/default.htm.
Compounds with GIPRCNT values below 10 were considered active. Activity score was based on GIPRCNT using the following formula: […]
Score is 0 for GIPRCNT values of 100 or above, 50 for GIPRCNT values of 0, and 100 for GIPRCNT values of -100.
CC(C)(C)NCCC(O)c1cc2c(Cl)cc(Cl)cc2c2cc(C(F)(F)F)ccc12 (stereo not given) was tested, and the growth was -70.9% (active). Oc1ccccc1/C=N/NC(=S)NC1CC2C=CC1C2 (stereo not given) showed a growth of 82.3%. For CC(=O)c1cc2c(N)c(C(=O)Nc3cccc4c3OCCO4)sc2nc1C, the growth was 93.2%. COc1ccc(-c2ccc(C)n2-c2ccc(-c3nc4cc(Cl)ccc4s3)cc2)cc1 gave a growth of 103%. COc1ccc(/C=C2\Oc3cc(OCCCN4CCCC4)ccc3C2=O)cc1 gave a growth of 92.4%. Work on COc1cccc(/C=C2\Oc3cc(OCCCN4CCCC4)ccc3C2=O)c1OC yielded a growth of 102%. Compound C=C[C@@H]1C[C@@H]2Cc3cc(F)ccc3N1O2 has a growth of 109%. COc1ccc(OC)c(/C=C2\Oc3cc(OCCCN4CCCC4)ccc3C2=O)c1 gave a growth of 82.1%. In the case of COc1ccc2[nH]c(=O)c3c4ccccc4cn3c2c1, the growth is reported as 27.9%. Work on CCCCCCCC/C=C/CCCCCCCC1=NC(C)(C)CN1C(C)(C)CO yielded a growth of 57.9%. In the case of Cc1ccc(S(=O)(=O)NC(=O)n2cc(-c3ccncc3)c(-c3ccc(Cl)c(O)c3)n2)cc1, the growth is reported as 117%. CCOc1cc2c(Cl)ncnc2c(OCC)c1OCC showed a growth of 97.3%. With COc1ccc(S(=O)(=O)Nc2cc(/C=C\c3cc(OC)c(OC)c(OC)c3)cc(OC)c2OC)cc1 the growth was 57.7%. With Oc1ccc(Cl)cc1-c1cc(-c2ccc(F)cc2)n[nH]1 the growth was 77.6%. Work on O=C(CSc1nc2ccccc2[nH]1)Nc1ccc(-c2nc3ccccc3s2)c(Cl)c1 yielded a growth of 65%. COc1ccc(C(=O)c2cc(OC)c3c(c2)OCO3)cc1O showed a growth of 41%. Work on O=C1NC(=C(Cl)Cl)/C(=N/S(=O)(=O)N2CCC(C3(C(F)(F)F)N=N3)CC2)N1 yielded a growth of 86.7%. Cc1ccc2nc(Cl)cc(=O)n2c1 showed a growth of 105%. With CCN(CC)c1ccc(N=O)cc1 the growth was 93.1%. With Cc1ccc2ccccc2c1C[n+]1ccccc1 the growth was 101%. COc1ccc(Nc2[nH]n3c(=O)cc(-c4ccccc4)nc3c2C(=O)Nc2ccc(C)cc2)c(OC)c1 was tested, and the growth was 56.3%. In the case of COc1ccc(/C=N\NC(=O)CN2CCN(c3cc4c(cc3F)c(=O)c(C(=O)N/N=C/c3ccc(OC)c(OC)c3)cn4C3CC3)CC2)cc1OC, the growth is reported as -0.836% (active). Compound CC(C)(C)n1cc(-c2ccnc(NCCCNS(=O)(=O)c3ccc(F)cc3)c2)c(-c2cccc(O)c2)n1 has a growth of 71.3%. In the case of CCCCNC(=O)Oc1ccc(/C(=C(\C)c2ccccc2)c2ccc(OCCN(CC)CC)cc2)cc1, the growth is reported as 89.2%. C=C1C(=O)O[C@H]2[C@H]1CC/C(COC(=O)NCc1ccccc1OC)=C\CC[C@@]1(C)O[C@@H]21 was tested, and the growth was 57.6%. For O=C(c1ccccc1)c1c(/C=C/c2ccccc2)c2ccccc2[nH]c1=O, the growth was 79.4%. For CC(C)NCCCNC1=C(Cl)C(=O)c2ccccc2C1=O, the growth was 106%. O=C(Oc1ccccc1[N+](=O)[O-])C1CCCN1C(=O)OCc1ccccc1 (stereo not given) gave a growth of 103%. Compound O=C(Nc1cccc(-n2cc(-c3ccncc3)c(-c3ccc(Cl)c(O)c3)n2)c1)c1ccc(N2CCOCC2)c(C(F)(F)F)c1 has a growth of 65.7%. For COc1ccc(-c2nc(/C=N/Nc3cc(C)nc4ccc(Cl)cc34)c(C)o2)cc1, the growth was -90.4% (active). CC(C)(C)n1cc(-c2ccnc(NCCCNS(=O)(=O)c3ccc(Cl)cc3)c2)c(-c2cccc(O)c2)n1 showed a growth of 24.6%. For COc1ccc(-c2ccc(-c3ccc(-c4ccc(C(=N)N)cc4)s3)s2)cc1OC, the growth was 87.7%. In the case of CCO/C=N/C1=C(C#N)C(c2ccc(Cl)cc2)c2c(c3ccc(C)cc3[nH]c2=O)O1 (stereo not given), the growth is reported as 84.7%. With CCC(=O)Oc1ccc(/C(=C(/C)Cc2cccc(OC)c2)c2ccc(OCCN(C)C)cc2)cc1 the growth was 92.6%. For FC(F)(F)c1ccccc1-c1cn2c(ccc3ccccc32)n1, the growth was 83%. O=C(CCl)N(C1CCCCC1)C1CCCCC1 showed a growth of 109%. COc1ccc(C2C=C(c3ccc(N)cc3)N=C3SC=CN32)cc1OC (stereo not given) showed a growth of 102%. O=C1CS/C(=N\Nc2cc(=O)[nH]c3ccccc23)N1c1ccccc1 showed a growth of 90.7%. C=C1CCC2C(C)(CO)C(O)CCC2(C)C1C/C=C1/C(=O)OCC1Oc1ccccc1C (stereo not given) was tested, and the growth was 83.4%. Compound O=C1/C(=C/c2ccccc2)Oc2ccc(O)c(I)c21 has a growth of 99.1%.
